Results as given in PubChem BioAssay.
The source made the active and inactive calls.

Legend:
[1] = binders of probe aFSTL3 on microarray, primary screen, stem cell growth factor project, biochemical, small-molecule microarray, fluorescence 635/667 (AID 1064); conditions: higher = more signal;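 further: measures binding of the biotinylated anti-FSTL3 antibody to printed compounds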
[2] = binders from COS7 lysate, DM2A8 probe, primary screen, torsin A project, cell lysate, small-molecule microarray, fluorescence 635/667 (AID 1065); conditions: higher = more signal, COS7 lysate expressing mutant human TOR1A
[3] = binders of probe aFGF2 on microarray, primary screen, stem cell growth factor project, biochemical, small-molecule microarray, fluorescence 635/667 (AID 1067); conditions: higher = more signal;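 further: measures binding of biotinylated aFGF2 protein to printed compounds on slides; z-score merges feature fluorescence and signal-to-noise across triplicate slides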
[4] = binders of probe aFGF10 on microarray, primary screen, stem cell growth factor project, biochemical, small-molecule microarray, fluorescence 635/667 (AID 1071); conditions: higher = more signal;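 further: score merges 667 nm spot intensity and signal to noise from triplicate slides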
[5] = target: Neurogenic locus notch homolog protein 2 (Homo sapiens) (UniProt Q04721); assay: Notch2 binders on small-molecule microarrays, primary screen, biochemical, small-molecule microarray, 635 nm fluorescence, stem cell growth factors (AID 1073); conditions: Notch2 binding, higher = more signal
[6] = target: Pro-neuregulin-1, membrane-bound isoform (Homo sapiens) (UniProt Q02297); assay: NRG1 binders on small-molecule microarrays, primary screen, psychiatric disease protein project, biochemical, small-molecule microarray, fluorescence 635/667 (AID 1075); conditions: NRG1 binding, 635 nm fluorescence, higher = more signal;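 further: score combines 667 nm spot fluorescence with signal to noise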
[7] = tested on: Neuregulin-1 EGF-like domain; assay: binders of neuregulin-1 EGF-like domain, primary screen, biochemical, small-molecule microarray, 635 nm fluorescence (AID 1081); conditions: small-molecule microarray binding, higher = more signal;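 further: binding of the protein to compounds printed on small-molecule microarray slides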
[8] = FRG1 promoter luciferase signal modulators, primary screen, FRG1 inhibition for FSHD, cell-based, C2C12 myotubes, firefly/Renilla luciferase, luminescence (AID 1084); conditions: higher = more signal, called active from +8 up or from −8 down
[9] = binders of probe aFST on microarray, primary screen, stem cell growth factor project, biochemical, small-molecule microarray, fluorescence 635/667 (AID 1086); conditions: higher = more signal;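 further: score merges 667 nm fluorescence with signal-to-noise of each printed compound spot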
[10] = binders of probe aHhip on microarray, primary screen, stem cell growth factor project, biochemical, small-molecule microarray, fluorescence 635/667 (AID 1087); conditions: higher = more signal;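 further: score merges spot fluorescence at 667nm with spot signal to noise ratio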

Neurogenic locus notch homolog protein 2 (Homo sapiens), sequence (Q04721 whole entry, looked up, canonical isoform): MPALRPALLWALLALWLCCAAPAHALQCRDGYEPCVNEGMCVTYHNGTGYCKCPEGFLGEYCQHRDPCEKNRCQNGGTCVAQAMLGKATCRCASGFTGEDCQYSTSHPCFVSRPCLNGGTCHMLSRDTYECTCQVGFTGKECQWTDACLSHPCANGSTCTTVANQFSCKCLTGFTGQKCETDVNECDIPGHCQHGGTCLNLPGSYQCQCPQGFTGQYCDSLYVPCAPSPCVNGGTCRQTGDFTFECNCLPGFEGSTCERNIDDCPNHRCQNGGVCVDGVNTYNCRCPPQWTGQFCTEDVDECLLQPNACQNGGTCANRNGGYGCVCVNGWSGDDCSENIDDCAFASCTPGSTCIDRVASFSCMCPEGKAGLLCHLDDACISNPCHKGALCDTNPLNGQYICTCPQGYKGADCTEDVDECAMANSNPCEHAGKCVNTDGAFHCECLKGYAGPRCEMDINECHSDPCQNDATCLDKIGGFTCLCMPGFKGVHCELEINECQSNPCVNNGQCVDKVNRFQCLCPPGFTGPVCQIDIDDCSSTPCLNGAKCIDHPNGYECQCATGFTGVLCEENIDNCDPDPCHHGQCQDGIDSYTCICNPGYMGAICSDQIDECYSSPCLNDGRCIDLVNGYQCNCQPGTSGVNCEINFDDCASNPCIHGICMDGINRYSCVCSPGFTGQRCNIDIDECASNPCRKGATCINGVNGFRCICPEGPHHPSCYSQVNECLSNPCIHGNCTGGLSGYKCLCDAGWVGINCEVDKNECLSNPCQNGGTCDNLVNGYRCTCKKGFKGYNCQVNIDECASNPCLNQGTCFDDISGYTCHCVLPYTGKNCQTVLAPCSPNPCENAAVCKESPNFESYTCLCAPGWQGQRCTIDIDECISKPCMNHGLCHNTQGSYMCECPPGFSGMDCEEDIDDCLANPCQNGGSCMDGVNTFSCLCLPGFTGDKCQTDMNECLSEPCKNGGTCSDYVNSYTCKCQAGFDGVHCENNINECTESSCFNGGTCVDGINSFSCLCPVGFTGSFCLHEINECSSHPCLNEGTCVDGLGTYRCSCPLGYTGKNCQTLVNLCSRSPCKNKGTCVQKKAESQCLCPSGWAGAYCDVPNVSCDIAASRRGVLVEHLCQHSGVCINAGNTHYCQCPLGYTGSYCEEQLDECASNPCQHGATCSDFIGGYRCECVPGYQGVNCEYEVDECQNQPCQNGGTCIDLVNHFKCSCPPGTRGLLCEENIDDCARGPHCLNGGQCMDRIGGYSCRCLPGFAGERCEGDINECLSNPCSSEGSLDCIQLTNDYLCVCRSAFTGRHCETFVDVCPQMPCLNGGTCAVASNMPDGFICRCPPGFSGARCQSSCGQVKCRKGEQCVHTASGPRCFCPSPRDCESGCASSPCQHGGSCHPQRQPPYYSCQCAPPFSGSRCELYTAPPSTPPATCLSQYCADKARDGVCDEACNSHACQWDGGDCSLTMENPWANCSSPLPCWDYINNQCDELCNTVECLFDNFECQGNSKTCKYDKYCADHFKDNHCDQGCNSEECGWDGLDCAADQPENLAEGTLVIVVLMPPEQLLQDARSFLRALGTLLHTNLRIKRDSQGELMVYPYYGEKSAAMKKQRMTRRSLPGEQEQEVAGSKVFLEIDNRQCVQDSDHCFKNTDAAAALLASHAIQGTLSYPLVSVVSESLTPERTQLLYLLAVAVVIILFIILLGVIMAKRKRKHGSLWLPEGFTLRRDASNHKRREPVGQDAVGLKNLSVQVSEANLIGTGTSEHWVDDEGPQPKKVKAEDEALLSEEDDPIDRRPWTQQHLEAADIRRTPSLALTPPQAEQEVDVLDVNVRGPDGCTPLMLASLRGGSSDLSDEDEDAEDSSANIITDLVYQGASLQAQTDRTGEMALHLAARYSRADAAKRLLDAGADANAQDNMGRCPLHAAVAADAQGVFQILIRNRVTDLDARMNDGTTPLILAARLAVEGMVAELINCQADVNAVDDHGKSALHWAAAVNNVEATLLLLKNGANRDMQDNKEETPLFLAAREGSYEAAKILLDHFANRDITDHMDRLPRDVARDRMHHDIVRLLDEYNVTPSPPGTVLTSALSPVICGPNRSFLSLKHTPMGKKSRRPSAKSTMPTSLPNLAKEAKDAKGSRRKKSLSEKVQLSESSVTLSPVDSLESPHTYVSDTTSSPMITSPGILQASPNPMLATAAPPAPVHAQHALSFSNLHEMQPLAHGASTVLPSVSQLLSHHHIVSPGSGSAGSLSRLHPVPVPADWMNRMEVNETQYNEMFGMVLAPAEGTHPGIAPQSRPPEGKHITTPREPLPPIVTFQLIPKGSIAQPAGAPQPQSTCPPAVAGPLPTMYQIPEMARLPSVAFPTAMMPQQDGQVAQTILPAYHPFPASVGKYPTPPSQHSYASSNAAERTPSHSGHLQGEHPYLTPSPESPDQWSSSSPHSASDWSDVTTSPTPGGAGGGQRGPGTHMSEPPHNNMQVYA
Pro-neuregulin-1, membrane-bound isoform (Homo sapiens), sequence (Q02297 whole entry, looked up, the tested form may be a part, canonical isoform): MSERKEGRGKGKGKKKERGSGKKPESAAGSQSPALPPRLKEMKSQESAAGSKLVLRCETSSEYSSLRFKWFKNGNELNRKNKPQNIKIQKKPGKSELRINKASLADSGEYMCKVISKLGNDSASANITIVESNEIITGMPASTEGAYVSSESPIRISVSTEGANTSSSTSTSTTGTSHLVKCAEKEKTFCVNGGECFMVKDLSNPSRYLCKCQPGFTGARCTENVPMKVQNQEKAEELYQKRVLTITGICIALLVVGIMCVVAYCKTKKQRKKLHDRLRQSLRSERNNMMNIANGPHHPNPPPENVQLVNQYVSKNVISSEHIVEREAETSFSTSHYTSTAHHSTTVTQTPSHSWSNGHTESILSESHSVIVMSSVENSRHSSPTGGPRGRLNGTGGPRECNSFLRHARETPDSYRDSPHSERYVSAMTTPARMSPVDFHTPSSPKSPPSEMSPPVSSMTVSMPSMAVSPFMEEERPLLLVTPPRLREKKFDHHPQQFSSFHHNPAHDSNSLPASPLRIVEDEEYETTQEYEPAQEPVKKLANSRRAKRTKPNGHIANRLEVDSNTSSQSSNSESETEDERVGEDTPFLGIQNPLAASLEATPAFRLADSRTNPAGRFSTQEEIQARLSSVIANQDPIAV

| Compound | composite z-score [1] | composite z-score [2] | composite z-score [3] | composite z-score [4] | composite z-score [5] | composite z-score [6] | composite z-score [7] | z-score [8] | composite z-score [9] | composite z-score [10] |
| --- | --- | --- | --- | --- | --- | --- | --- | --- | --- | --- |
| [N-]=[N+]=NCc1ccccc1C[C@]1(C(=O)NCc2ccccc2)N=C(c2ccc(OCCCO)cc2)O[C@H]1c1ccccc1CN=[N+]=[N-] | 1.79 | 0.227 | 0.14 | 0.0819 | 1.13 | 1.73 | 1.16 | 0.976 (inactive) | 0.654 | -0.082 |
| CCOC(=O)C[C@H]1[C@H](OC(=O)c2cc3ccccc3oc2=O)[C@@H](NC(=O)C2CCCCC2)c2cc(OCCCO)ccc2N1C(=O)Cc1ccc(OC)cc1 | -0.0716 | 0.714 | 0.0066 | 0.65 | 0.54 | 0.052 | 0.72 | 0.198 (inactive) | 0.352 | -0.201 |
| C=C(CCCC)C(=O)CC[C@H](OC(=O)c1cccnc1)c1ccc(CO)o1 | -0.426 | 1.08 | -0.0752 | 0.797 | 0.816 | 0.407 | 1.23 | -0.0577 (inactive) | 0.606 | -0.134 |
| CC(C)CNC(=O)[C@@]1(C)c2ccccc2C(=O)N(Cc2cc(F)cc(C(F)(F)F)c2)[C@H]1c1ccc(CO)cc1 | -0.182 | -0.188 | -0.0422 | 0.325 | -0.102 | 0.669 | 1.11 | -1.48 (inactive) | 0.0289 | 0.0722 |
| COCCOC(=O)N1C(=O)[C@@]2(c3cc(C#CCCO)ccc31)[C@H](c1ccc(O)cc1)N1[C@H](c3ccccc3)[C@H](c3ccccc3)OC(=O)[C@H]1[C@@H]2C(=O)N1CCc2cc(OC)c(OC)cc2C1 | 0.0104 | 0.366 | -0.0004 | 0.525 | 1.36 | 1.04 | 1.32 | -0.994 (inactive) | 0.411 | -0.271 |
| O=C1OCCC=C[C@H]2OC34C=CCN(c5ccc(Cl)cc5)C(=O)[C@H]3N(CCO)C(=O)[C@@H]4C12 (stereo not given in full) | 0.0828 | 1.85 | -0.166 | -0.434 | -0.568 | -0.666 | -0.501 | -0.0731 (inactive) | -0.564 | -0.0618 |
| O=C1O[C@@H](c2ccccc2)[C@@H](c2ccccc2)N2[C@@H](c3ccc(OCCO)cc3)[C@]3(C(=O)Nc4ccc(C#CCCO)cc43)[C@@H](C(=O)Nc3nc4ccccc4s3)[C@H]12 | 0.0758 | 0.482 | -0.0316 | 0.444 | 1.03 | 1.14 | 1.07 | 0.28 (inactive) | 1.27 | -0.0241 |
| CCOC(=O)C[C@H]1[C@H](OC(=O)c2ccc(-c3ccccc3)cc2)[C@@H](NC(=O)c2ccc3ccccc3c2)c2cc(OCCCO)ccc2N1C(=O)c1ccccc1 | -0.211 | -0.0761 | -0.0692 | 0.557 | 0.736 | -0.0077 | 0.627 | -0.182 (inactive) | 0.412 | -0.0115 |
| CO[C@H]1O[C@H](CO)[C@@H](OC(=O)Nc2ccc3c(c2)OCO3)[C@@H]2OC(=O)[C@@H](Cc3ccccc3)C/C=C/C[C@H](Cc3ccccc3)C(=O)O[C@@H]12 | -0.276 | -0.0172 | 0.0631 | 0.984 | 1.12 | 0.995 | 0.976 | -0.277 (inactive) | 0.508 | 0.0373 |
| O=C1OCCC=C[C@H]2OC34C=CCN(CCN5CCOCC5)C(=O)[C@H]3N(CCCO)C(=O)[C@@H]4C12 (stereo not given in full) | -0.0143 | -2.48 | -0.14 | -0.776 | -0.956 | 0.399 | -0.873 | 0.122 (inactive) | -0.272 | -0.0994 |
| CC(C)=CCN(C(=O)C#Cc1ccccc1)[C@H](CO)c1ccccc1 | -0.591 | 0.645 | -0.0692 | 0.118 | 0.248 | -0.141 | 0.283 | -5.11 (inactive) | 0.223 | -0.0994 |
| COCCOC(=O)N1C(=O)[C@@]2(c3cc(C#CCNC(N)=O)ccc31)[C@H](C(=O)NC[C@H](O)c1ccccc1)[C@H]1C(=O)O[C@H](c3ccccc3)[C@H](c3ccccc3)N1[C@@H]2c1ccc(OCCO)cc1 | 0.102 | 0.249 | 0.0198 | 0.656 | 0.431 | 0.634 | 0.877 | 0.769 (inactive) | 0.538 | -0.0994 |
| COCCOC(=O)N1C(=O)[C@@]2(c3cc(C#CCCO)ccc31)[C@H](C(=O)N1CCc3cc(OC)c(OC)cc3C1)[C@H]1C(=O)O[C@H](c3ccccc3)[C@H](c3ccccc3)N1[C@@H]2c1ccccc1OCCO | -0.327 | 0.255 | -0.0336 | 1 | 1.47 | 0.317 | 1.19 | -0.742 (inactive) | 0.0205 | -0.111 |
| NC(=O)N1C(=O)C2C(C1=O)C1C=C(CCCO)C2C(c2ccc(CN3CCCC3)cc2)N1Cc1cccc(OC(F)(F)F)c1 (stereo not given) | -0.0367 | 0.145 | 0.028 | 0.173 | 0.185 | -0.299 | 1.03 | -0.0987 (inactive) | 0.0635 | -0.0296 |
| CN(C)CCCCNC(=O)[C@H]1C[C@H]2C(=O)N[C@@H](Cc3ccccc3)C(=O)N2[C@H]1c1cccc(OCCO)c1 | 0.863 | 0.46 | -0.158 | -0.436 | -0.252 | 0.136 | 0.606 | 3.32 (inactive) | -0.549 | 0.0092 |
| CC(C)(C)OC(=O)CC[C@]1(C(N)=O)N=C(c2ccc(OCCCO)cc2)O[C@H]1c1ccccc1CN=[N+]=[N-] | 0.68 | 1.13 | 0.191 | 0.873 | 1.53 | 2.66 | 1.47 | 5.29 (inactive) | 0.441 | 0.0722 |
| C[C@]1(C(=O)NCC(F)(F)F)c2ccccc2C(=O)N(Cc2ccc(OC(F)(F)F)cc2)[C@H]1c1ccc(CO)cc1 | -0.303 | 0.67 | -0.0757 | 0.198 | -0.298 | 0.0763 | 0.531 | -3.89 (inactive) | -0.209 | -0.0645 |
| CC(=O)NCCCC[C@@H]1NC(=O)[C@H]2C[C@@H](C(=O)NCCCCCC[N+](C)(C)C)[C@@H](c3ccc(O)cc3)N2C1=O | -0.383 | 0.808 | -0.144 | -0.351 | -0.181 | 1.35 | 1.41 | 5.36 (inactive) | -0.18 | -0.199 |
| COCCOC(=O)N1C(=O)[C@@]2(c3cc(C#CCC(C(=O)OC)C(=O)OC)ccc31)[C@H](C(=O)N1CCCCCCC1)[C@H]1C(=O)O[C@H](c3ccccc3)[C@H](c3ccccc3)N1[C@@H]2c1ccccc1OCCO | 3.92 | 1.8 | 0.825 | 0.481 | 1.39 | 0.811 | 1.12 | 0.158 (inactive) | 3.34 | 2.72 |
| COC(=O)[C@@]1(CCC(=O)OC(C)(C)C)N=C(c2ccc(OCCCO)cc2)O[C@H]1c1ccccc1CN=[N+]=[N-] | 0.0643 | -0.13 | -0.12 | -0.191 | -0.066 | 0.118 | 0.148 | -2.14 (inactive) | -0.04 | 0.21 |
| C=CCC(OC(C)=O)[C@@H]1[C@@H](N(Cc2ccc(-c3cccc(C(F)(F)F)c3)o2)C(=O)Cc2ccc(F)cc2)c2cc(OCCCO)ccc2N1C(=O)c1ccc2ccccc2c1 (stereo not given in full) | 0.196 | 0.167 | -0.133 | -0.428 | -0.58 | -0.28 | -0.0656 | 0.512 (inactive) | 0.487 | -0.0994 |
| CN(C)CCCC[C@@H]1NC(=O)[C@@H]2C[C@H](C(=O)NCc3ccc(F)cc3)[C@H](c3ccc(O)cc3)N2C1=O | 0.274 | 0.295 | -0.103 | 0.203 | -0.446 | 0.625 | 1.49 | 0.254 (inactive) | -0.512 | -0.191 |
| CN1C(=O)C2C=CC(C(O)c3ccc(-c4ccccc4)s3)N(Nc3ccccc3)C2C1=O (stereo not given) | 0.876 | 0.358 | 0.0754 | 0.454 | 1.67 | 1.43 | 1.09 | 0.0583 (inactive) | 1.15 | 0.245 |
| C=CCC(OC(C)=O)[C@@H]1[C@@H](N(Cc2cc3ccccc3o2)C(=O)c2ccc(-c3ccccc3)cc2)c2cc(OCCCO)ccc2N1C(=O)c1ccc2ccccc2n1 (stereo not given in full) | -0.128 | -0.0562 | -0.128 | 0.0599 | -0.234 | 0.0289 | -0.464 | -1.47 (inactive) | 0.268 | 0.417 |
| CC(c1ccccc1)C(O)C1C=CC2C(=O)N(c3ccccc3)C(=O)C2N1Nc1ccc(C#N)cc1 (stereo not given) | -0.177 | 0.358 | 0.255 | 0.752 | 1.59 | 1.91 | 1.34 | -0.948 (inactive) | 1.42 | 0.0139 |
| O=C1C2C=CC(C(O)c3cccc(O)c3)N(Nc3ccccc3F)C2C(=O)N1c1ccccc1 (stereo not given) | 0.0355 | 0.74 | -0.0005 | -0.0284 | 0.0745 | 0.445 | 0.218 | 2.18 (inactive) | 0.725 | -0.437 |
| Cc1ccc(S(=O)(=O)N2[C@@H](c3ccccc3)C(C(=O)O)=CC[C@H]2c2ccc(C#N)cc2)cc1 | 0.163 | -0.198 | 0.0624 | 1.07 | 1.39 | 1.72 | 0.808 | -3.73 (inactive) | 0.538 | -0.265 |
| CN1C(=O)C2C(C1=O)C1C=C(c3ccc(CO)cc3)C2C(c2cccs2)N1C (stereo not given) | 0.085 | 0.429 | -0.0578 | 0.0934 | -0.0125 | 0.885 | 1.04 | 1.63 (inactive) | -0.075 | -0.137 |
